Results taken from publication PMC5540273 (PLoS ONE, 2017).

Experiments:
Details in all cases: concentration: 1 μM, replicates: in singlicate; n = 1
[1] = tested on: RPS6KA5(Kin.Dom.2-C-terminal)
[2] = tested on: T1, RSK1(Kin.Dom.1-N-terminal)
T1 construct: gene RPS6KA1

[3] = tested on: T2, RSK1(Kin.Dom.2-C-terminal)
T2 construct: gene RPS6KA1

[4] = tested on: T3, RSK2(Kin.Dom.1-N-terminal)
T3 construct: gene RPS6KA3

[5] = tested on: T4, RSK2(Kin.Dom.2-C-terminal)
T4 construct: gene RPS6KA3

[6] = tested on: T5, RSK3(Kin.Dom.1-N-terminal)
T5 construct: gene RPS6KA2

[7] = tested on: T6, RSK3(Kin.Dom.2-C-terminal)
T6 construct: gene RPS6KA2

[8] = tested on: T7, RSK4(Kin.Dom.1-N-terminal)
T7 construct: gene RPS6KA6

[9] = tested on: T8, RSK4(Kin.Dom.2-C-terminal)
T8 construct: gene RPS6KA6

S6K1 = tested on: S6K1
SBK1 = tested on: SBK1
SGK2 = tested on: SGK2
SGK3 = tested on: SGK3
SGK = tested on: SGK
SIK2 = tested on: SIK2
SIK = tested on: SIK
SLK = tested on: SLK
SNARK = tested on: T9, SNARK
T9 construct: gene NUAK2

SNRK = tested on: SNRK
SRC = tested on: SRC
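Further: KINOMEscan kinase panel screen.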

Structure (SMILES)	%Inh [1]	%Inh [2]	%Inh [3]	%Inh [4]	%Inh [5]	%Inh [6]	%Inh [7]	%Inh [8]	%Inh [9]	%Inh (S6K1)	%Inh (SBK1)	%Inh (SGK2)	%Inh (SGK3)	%Inh (SGK)	%Inh (SIK2)	%Inh (SIK)	%Inh (SLK)	%Inh (SNARK)	%Inh (SNRK)	%Inh (SRC)
O=C(Nc1n[nH]c2nc(-c3ccco3)c(Br)cc12)c1ccc(CN2CCCC2)cc1.O=C(O)[C@H](O)[C@@H](O)C(=O)O [SB-742352]	0%	5%	0%	3%	0%	0%	0%	13%	0%	11%	12%	1%	0%	17%	3%	0%	25%	0%	0%	22%
COc1ccc(NC(=O)Nc2ccc(C)c(-c3ccc(C(=O)Nc4ccncc4)cc3)c2)cc1 [GSK1398475]	0%	16%	3%	0%	0%	0%	0%	0%	22%	0%	0%	0%	10%	0%	0%	7%	0%	0%	0%	0%
O=C(CCO)NCCn1ccc2ncnc(Nc3ccc(Oc4cccc(C(F)(F)F)c4)c(Cl)c3)c21	0%	0%	0%	0%	0%	3%	4%	0%	0%	0%	0%	0%	0%	0%	16%	10%	37%	0%	0%	0%
Fc1cccc(COc2ccc(Nc3ncnc4cc[nH]c34)cc2Cl)c1	0%	12%	23%	15%	0%	8%	26%	20%	29%	21%	52%	26%	40%	23%	0%	15%	34%	36%	21%	16%
CNc1nccc(-c2c(-c3ccc(F)cc3)ncn2C2CCN(C)CC2)n1 [SB-222903]	12%	0%	32%	5%	0%	0%	0%	0%	73%	0%	0%	0%	0%	0%	17%	0%	0%	0%	0%	0%
OCCOCCn1ccc2ncnc(Nc3ccc(Oc4cccc(Cl)c4)c(Cl)c3)c21	0%	0%	0%	0%	0%	3%	4%	0%	2%	0%	0%	0%	0%	0%	0%	0%	39%	0%	0%	0%
COc1cc2ncnc(Nc3ccc(OCc4ccccc4Br)c(Cl)c3)c2cc1OC.Cl [GI261590]	0%	32%	0%	0%	3%	100%	0%	0%	0%	11%	7%	11%	0%	4%	12%	0%	86%	0%	0%	0%
COc1ccc(Nc2nccc(N3CCC(NC(=O)Nc4ccc5c(c4)OCO5)C3)n2)cc1 (stereo not shown) [GSK1379745]	0%	0%	8%	10%	0%	17%	19%	0%	41%	0%	21%	6%	6%	1%	0%	6%	27%	8%	0%	22%
Nc1nc(-c2ccc3c(N)n[nH]c3c2)cc(N2CCC[C@@H](C(=O)Nc3ccccc3)C2)n1.O=C(O)C(F)(F)F.O=C(O)C(F)(F)F [GSK2288359]	6%	20%	13%	0%	0%	7%	0%	0%	5%	0%	0%	0%	8%	0%	0%	0%	0%	21%	0%	0%
C[C@@H]1CCN(C(=O)CO)C[C@@H]1N(C)c1ncnc2[nH]ccc12	13%	0%	4%	0%	0%	0%	23%	0%	30%	1%	0%	0%	1%	0%	0%	10%	0%	10%	3%	6%
O=C(NCCCN1CCCC1=O)c1cnc(NCc2cc(Cl)ccc2Cl)nc1NC1CCNCC1	0%	100%	5%	0%	0%	39%	8%	0%	17%	26%	0%	0%	0%	0%	0%	7%	14%	0%	0%	0%
